# Measurements: article PMC5540273 (PLoS ONE, 2017)
# Several values for one entry are separate records, joined by “and”; a condition that tells them apart may be missing. Equal values may be shown once. Read-outs that look alike come from different tables or passages of the source.
# Assays:
# MST2 = test system: T1, MST2; conditions: n = 1
# T1 construct: gene STK3
# MST3 = test system: T2, MST3; conditions: concentration: 1 μM, replicates: in singlicate; n = 1
# T2 construct: gene STK24
# MST4 = conditions: n = 1
# MTOR = conditions: n = 1
# MUSK = conditions: n = 1
# MYLK2 = conditions: n = 1
# MYLK4 = conditions: n = 1
# MYLK = conditions: n = 1
# MYO3A = conditions: n = 1
# MYO3B = conditions: n = 1
# [1] = concentration: 1 μM, replicates: in singlicate
# [2] = concentration: 1 μM,replicates: in singlicate, 1 µM
# 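Note: KINOMEscan kinase panel screen.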
Compound,%Inh (MST2; [1]),%Inh (MST3),%Inh (MST4; [1]),%Inh (MTOR; [1]),%Inh (MUSK; [1]),%Inh (MYLK2; [1]),%Inh (MYLK4; [1]),%Inh (MYLK; [1]),%Inh (MYO3A; [1]),%Inh (MYO3B; [1]),%Inh (MST2; [2]),%Inh (MST4; [2]),%Inh (MTOR; [2]),%Inh (MUSK; [2]),%Inh (MYLK2; [2]),%Inh (MYLK4; [2]),%Inh (MYLK; [2]),%Inh (MYO3A; [2]),%Inh (MYO3B; [2])
Cc1cc(NCC(c2ccccc2)c2ccccc2)nc(NCc2ccc(C(F)(F)F)cc2)n1 [GW497681],0%,3%,0%,1%,0%,0%,0%,15%,34%,0%,–,–,–,–,–,–,–,–,–
COc1ccc(Nc2nccc(NCCNC(=O)Nc3ccccc3F)n2)cc1 [GSK1379901],0%,0%,0%,22%,15%,0%,0%,15%,12%,0%,–,–,–,–,–,–,–,–,–
Cc1c(Cn2ccn3c(=O)cc(N4CCOCC4)nc23)cccc1C(F)(F)F [GSK2289044],0%,0%,0%,15%,17%,0%,0%,16%,12%,2%,–,–,–,–,–,–,–,–,–
CCn1c(-c2ccccn2)nc2cnccc21 [SB-736398],0%,0%,0%,0%,5%,3%,2%,0%,18%,0%,–,–,–,–,–,–,–,–,–
Cc1cccc(-c2nc(Nc3ccncc3)c3ccccc3n2)n1 [GW855857],0%,3%,0%,50%,17%,7%,7%,12%,0%,17%,–,–,–,–,–,–,–,–,–
COC(=O)c1c(-c2ccccc2)c2cc(C(=O)O)ccc2c(=O)n1Cc1ccccc1,12%,0%,9%,25%,0%,8%,0%,0%,0%,0%,–,–,–,–,–,–,–,–,–
CC(C)(C)c1ccc(C(=O)Nc2cn3cc(Cl)ccc3n2)cc1,0%,0%,0%,31%,0%,0%,0%,9%,7%,0%,–,–,–,–,–,–,–,–,–
CSc1nn2c(=O)cc(N3CCOCC3)nc2n1Cc1cccc(C(F)(F)F)c1C [GSK2363608],–,0%,–,–,–,–,–,–,–,–,9% and 1%,90.3% and 0%,13% and 28%,12% and 4%,19% and 0%,17% and 0%,6% and 0%,21% and 0%,0% and 14%
COc1ccc(Nc2nccc(-c3cccc(NC(=O)c4cc5cc(F)ccc5[nH]4)c3)n2)cc1 [GSK1229782],24%,15%,0%,21%,6%,19%,11%,31%,60%,0%,–,–,–,–,–,–,–,–,–
CCn1c(-c2cccnc2O)nc2cnccc21 [SB-736715],23%,0%,0%,0%,0%,15%,0%,0%,0%,3%,–,–,–,–,–,–,–,–,–
CN(C)CCN(C)C(=O)c1cc(-c2ccncc2)c(-c2ccc(Cl)c(O)c2)o1.Cl.Cl [SB-710397],0%,0%,0%,33%,18%,11%,0%,10%,0%,0%,–,–,–,–,–,–,–,–,–
Cc1cccc(-c2cc(Nc3ccncc3)c3ccccc3n2)n1 [GSK223675],6%,5%,0%,7%,1%,0%,0%,15%,17%,0%,–,–,–,–,–,–,–,–,–
Cn1cncc1-c1ccc2ncnc(Nc3ccc(OCc4ccccc4)cc3)c2c1 [GW320571],0%,0%,0%,30%,21%,20%,0%,6%,0%,0%,–,–,–,–,–,–,–,–,–
NC(=O)c1nnc2ccccc2c1N,65%,0%,15%,10%,10%,0%,78%,37%,9%,5%,–,–,–,–,–,–,–,–,–
Cl.Oc1ccc(-c2nc(-c3ccccc3)[nH]c2-c2ccncc2)cc1 [SB-428218],0%,0%,0%,32%,0%,0%,17%,22%,46%,0%,–,–,–,–,–,–,–,–,–
CS(=O)(=O)c1ccc(-c2nc3n(c2-c2ccncc2)CCC3)cc1 [SKF-105942],0%,0%,0%,0%,12%,0%,4%,17%,25%,77%,–,–,–,–,–,–,–,–,–
COc1cc2nccc(Nc3ccc(NC(=O)c4ccc(C)cc4)c(O)c3)c2cc1OC.Cl [GW440132],0%,0%,0%,4%,13%,4%,0%,11%,10%,0%,–,–,–,–,–,–,–,–,–
Cc1cccc(-c2nc(Nc3ccc4[nH]ncc4c3)c3ccccc3n2)n1 [GW857175],0%,10%,27%,0%,0%,7%,32%,32%,0%,0%,–,–,–,–,–,–,–,–,–
